Screening results (PubChem BioAssay)
Sampled rows, rich in hits. Any-hit rate of the full collection: about 3.1%.
ABHD5-PLIN5 inh: blocks binding of human ABHD5 to perilipin-5. 0.78% of 360,000 active. Q00G26+Q8WTS1. inhibition, % at 4 µM. AID 602281. Split G. princeps luciferase complementation, luminescence, 4 h;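 active means inhibition above the mean inhibition across every tested compound plus 3 SD, cut at about 22% in these data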
Target sequence (Q00G26 whole entry, looked up): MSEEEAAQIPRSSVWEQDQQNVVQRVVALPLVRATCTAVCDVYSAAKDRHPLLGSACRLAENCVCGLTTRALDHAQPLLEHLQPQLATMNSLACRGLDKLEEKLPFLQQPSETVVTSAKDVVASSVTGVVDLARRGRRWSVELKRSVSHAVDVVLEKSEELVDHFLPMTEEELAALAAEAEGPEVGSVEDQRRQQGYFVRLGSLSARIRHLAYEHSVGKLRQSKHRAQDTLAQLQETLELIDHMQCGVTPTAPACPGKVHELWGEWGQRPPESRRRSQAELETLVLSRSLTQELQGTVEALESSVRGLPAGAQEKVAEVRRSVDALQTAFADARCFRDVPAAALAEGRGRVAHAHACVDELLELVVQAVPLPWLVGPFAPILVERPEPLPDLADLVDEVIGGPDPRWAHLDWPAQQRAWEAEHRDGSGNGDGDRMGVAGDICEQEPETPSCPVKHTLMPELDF
Target sequence (Q8WTS1 whole entry, looked up): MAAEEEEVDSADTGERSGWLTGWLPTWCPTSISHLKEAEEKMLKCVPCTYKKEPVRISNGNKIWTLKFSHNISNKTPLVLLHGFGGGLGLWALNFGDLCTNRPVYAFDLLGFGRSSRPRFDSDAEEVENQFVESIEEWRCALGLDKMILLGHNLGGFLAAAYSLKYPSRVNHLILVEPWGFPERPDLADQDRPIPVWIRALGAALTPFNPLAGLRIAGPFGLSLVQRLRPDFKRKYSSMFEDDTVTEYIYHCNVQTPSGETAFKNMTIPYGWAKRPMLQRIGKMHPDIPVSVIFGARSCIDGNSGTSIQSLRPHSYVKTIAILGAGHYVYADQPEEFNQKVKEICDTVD
KKLEB cytotox: counter-screen for CF NF-kB inhibitors: cytotoxicity | KKLEB CF airway cells viability, ATPlite luminescence, overnight; hits give low values; cells stimulated with P. aeruginosa culture filtrate | activity change (cytotoxicity), % at 5 µM | AID 602141 | 0.36% of 360,000 active;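 active means corrected activity change at or below -50% at 5 µM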
TRPM1 prom inh: MITF TRPM1 promoter inhibition in SK-MEL-5 cells. SK-MEL-5 TRPM1 promoter luciferase, 24 h. inhibition, % at 12.5 µM. 0.83% of 330,000 active. AID 488899;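 active means mean inhibition across replicates of 60% or more, whatever share of single replicates reaches that level; inconclusive means some that reach 60%, reason not given; inactive means mean inhibition across replicates below 60%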
HIF-2a inh: HIF-2a inhibition | AID 624352 | inhibition, % at 18.8 µM | 786-0 RCC cells HIF-2a reporter, luciferase luminescence, overnight | 0.72% of 360,000 active;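 active means inhibition of the luminescence signal of 40% or more relative to plate controls, in a single-dose primary screen at 18.75 µM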
Peg3 promoter: inhibitors of Peg3 promoter | HeLa PEG-Prom luciferase reporter, luminescence, overnight | inhibition, % at 20 µM | 1.7% of 360,000 active | AID 588405;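 active means inhibition of at least 50% at 20 µM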
CF NFkB inh: blocks PAF-induced NF-kB reporter in cystic fibrosis cells; KKLEB NF-kB-GFP reporter, GFP fluorescence overnight; inhibition, % at 5 µM; 0.86% of 360,000 active;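 active means at least 50% inhibition at 5 µM, scaled per plate between neutral and stimulator controls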;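 further: PAF is a Pseudomonas aeruginosa culture filtrate used as stimulus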
Mdm2-MdmX confirm: confirmation of inhibitors of human Mdm2/MdmX interaction, set 2; AID 504601; shares compounds with HIF-2a inh; SaOS-2 split-luciferase Mdm2/MdmX complementation, luminescence; inhibition, % at 8 µM; 99% of 740 active;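 active means mean inhibition of the luminescence signal across two replicates at or above 26 percent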
HIF-2a inh conf: HIF-2a inhibition, single concentration confirmation; shares compounds with HIF-2a inh; 786-0 RCC cells, HIF-2a luciferase reporter luminescence, overnight; inhibition, % at 18.8 µM; 56% of 1,800 active; AID 651580;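 active means mean inhibition across four replicates of at least 40 percent at the single tested concentration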
HIF-1a cs: HIF-1a inhibition counter-screen for HIF-2a hits. shares compounds with HIF-2a inh. MiaPaCa-2 HIF-1a luciferase reporter, desferoxamine, overnight. inhibition, % at 18.8 µM. 72% of 1,800 active;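 active means mean inhibition of the reporter signal across four replicates at the single tested dose of 50% or more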
Hits are given with their value; – = inactive; ? = inconclusive; · = not tested or not shown.

SMILES	ABHD5-PLIN5 inh	KKLEB cytotox	TRPM1 prom inh	HIF-2a inh	Peg3 promoter	CF NFkB inh	HIF-2a inh conf	HIF-1a cs	others
CC1OC(OC2C=C3CCC4C(CCC5(C)C(c6ccc(=O)oc6)CCC45O)C3(C)CC2)C(O)C(OC2OC(CO)C(O)C(O)C2O)C1O (configuration not stated)	–	-62	72	70	98	95	–	105
COc1c(/C=C2/C(=O)NC(=O)N(C)C2=O)c(CCN(C)C(=O)c2ccccc2)cc2c1OCO2	–	–	–	–	–	–	·	·
CCCCCn1c(=O)c(C(=O)NCc2ccncc2)c(O)c2ccccc21	–	–	–	46	–	–	–	–
C/C(=N\N(C)c1ccccc1)c1c(O)[nH]c(=O)[nH]c1=O	–	–	–	–	–	–	·	·
CCOC(=O)[C@]12Cc3cc(Cl)ccc3[C@H]1N(C)C(=O)c1ccccc12	–	·	·	–	·	·	·	·
CCCCN=C[C@]12CCC(O)CC1(O)CCC1[C@@H]2CC[C@]2(C)[C@H](C3C=CC(=O)O3)CCC12O (some centres not stated)	–	-72	78	55	107	99	–	104	Mdm2-MdmX confirm=82
O=c1c2ccccc2nc(/C=C/c2ccc([N+](=O)[O-])o2)n1-c1ccc(O)cc1	–	–	94	67	103	–	–	105
CC12CCC3C(CCC4(O)CC(O)CCC34C=NO)C1(O)CCC2C1=COC(=O)C1 (configuration not stated)	–	–	69	74	97	85	–	102
O=[N+]([O-])c1ccc(N2CCOCC2)c2c1no[n+]2[O-]	–	-92	·	69	96	84	58	101
N#CSCC(=O)N1c2ccccc2CCc2ccccc21	–	–	–	41	–	59	–	72
CCOC(=O)[C@]12Cc3c(cc(OC)c(OC)c3OC)[C@H]1N(C(C)C)C(=O)c1cc(OC)ccc12	–	·	·	–	·	·	·	·
C[C@H]1O[C@@H](OC2CC[C@]3(C=O)[C@H]4CC[C@]5(C)[C@@H](C6=CC(=O)OC6)CC[C@]5(O)[C@@H]4CC[C@]3(O)C2)CC2OC(C)(C)OC21 (some centres not stated)	–	-71	67	51	107	93	–	103
CN1C2CCC1CC(OC(=O)c1ccc(Cl)cc1)C2 (configuration not stated)	–	–	–	–	–	–	·	·
CC1CC(C)CC(C)C(O)C(C#N)=CC=CCC(C2CCCC2C(=O)O)OC(=O)CC(O)C(C)C1 (configuration not stated)	–	–	92	78	51	86	76	104
N=C(N)c1c(O)n(C2CCCCC2)c(=O)n(C2CCCCC2)c1=O	–	–	–	52	77	–	–	97
O=C1NC2C(O)C(O)C(O)C(O)C2c2cc3c(c(O)c21)OCO3 (configuration not stated)	–	–	72	66	99	86	70	105
C=CCCC[C@@H]1OC(=O)CNC(=O)C([C@@H](C)CC)NC(=O)[C@@H]2CCCN2C(=O)C([C@@H](C)CC)OC(=O)[C@H](Cc2ccccc2)N(C)C(=O)[C@H](C(C)C)NC(=O)C1(C)C (some centres not stated)	22	–	·	82	–	–	–	104
C#C[C@]1(O)CCC2C3CCC4=C/C(=N/OCC(=O)NC(C)C(=O)NC(CCSC)C(=O)O)CC[C@]4(C)C3CC[C@@]21C (some centres not stated)	–	–	–	–	–	–	·	·
CC(=O)OCC12CC(OC(=O)CC(C)C)C(C)=CC1OC1C(O)C(OC(C)=O)C2(C)C12CO2 (configuration not stated)	–	-63	87	82	97	93	79	102
N#CC1c2ccccc2-n2nncc2CN1C(=O)CCc1ccccc1 (configuration not stated)	–	–	–	–	–	–	·	·
Oc1ccc2c3c1OC1c4[nH]c5ccccc5c4C[C@@]4(O)C(C2)N(CC2CC2)CC[C@]314 (some centres not stated)	–	–	–	–	–	–	·	·
O=C(O)Cn1cc(/C=C2\C(=O)NC(=O)N(Cc3ccco3)C2=O)c2ccccc21	–	–	–	–	–	–	·	·
O=C1/C(=C/c2ccccc2)C[C@@]2(O)[C@H]3Cc4ccc(O)c5c4[C@@]2(CCN3CC2CC2)C1O5 (some centres not stated)	65	–	109	95	100	76	·	·	Mdm2-MdmX confirm=103
Cc1ccccc1-n1c(C)nc2ccsc2c1=O	–	–	–	–	–	–	·	·
CSc1ncc(/C=C2/C(=O)NC(=O)N(c3ccc(C)cc3)C2=O)cn1	–	–	–	–	–	–	·	·
CC1([N+](=O)[O-])COP(=O)(Nc2ccccc2F)OC1 (configuration not stated)	–	–	–	–	–	–	·	·
CCOC(=O)[C@]12Cc3cc(OC)ccc3[C@H]1N(C(C)C)C(=O)c1cc(OC)ccc12	–	·	·	52	·	·	90	96
